Screen size: about 39,000 compounds; about 1,500 (3.8%) were called active. Many of the other results were omitted from the sample, so actives are more common in it than they were.

For this experiment, the system named is HSkMC (human skeletal muscle cells). The experiment in a line: cytotoxicity call (relative viability < 0.9). The following applies: 10 µM.
On to `COc1ccc(CC2c3cc(OC)c(OC)cc3CC[N+]2(C)CCC(=O)OCCCCCOC(=O)CC[N+]2(C)CCc3cc(OC)c(OC)cc3C2Cc2ccc(OC)c(OC)c2)cc1OC.O=S(=O)([O-])c1ccccc1.O=S(=O)([O-])c1ccccc1` (stereo not drawn), for which the cytotoxicity call was “inactive”.

Consider `C[C@H](CO)N1C[C@H](C)[C@H](CN(C)Cc2ccccc2)OCCCC[C@H](C)Oc2ccc(NC(=O)Nc3ccc(C(F)(F)F)cc3)cc2C1=O`, for which the cytotoxicity call was “active”.

In the case of `CCCN1C[C@H](C(=O)O)CCC1=O`, the cytotoxicity call is “inactive”.

Turning to `C[C@@H]1CN([C@H](C)CO)C(=O)c2cc(NS(=O)(=O)c3ccccc3)ccc2O[C@@H]1CN(C)S(C)(=O)=O`, the cytotoxicity call was “inactive”.

`C[C@@H]1CN([C@@H](C)CO)C(=O)CCCn2cc(nn2)CO[C@@H]1CN(C)Cc1ccc2c(c1)OCCN2C`: the cytotoxicity call was “inactive”.

Consider `O=C(C=CC=Cc1ccc2c(c1)OCO2)N1CCCCC1`, for which the cytotoxicity call was “inactive”.

Turning to `C[C@H](CO)N1C[C@H](C)[C@@H](CN(C)Cc2ccc(Cl)c(Cl)c2)Oc2ccc(NS(=O)(=O)c3ccccc3)cc2C1=O`, the cytotoxicity call was “inactive”.

For `Cc1ccc(S(=O)(=O)N(C)C[C@@H]2Oc3c(NC(=O)c4cnccn4)cccc3C(=O)N([C@H](C)CO)C[C@@H]2C)cc1`, the cytotoxicity call was “inactive”.

In the case of `O=C(CN1CCOCC1)N[C@H]1CC[C@H](CCNC(=O)C2CCCCC2)O[C@@H]1CO`, the cytotoxicity call is “inactive”.

As to `CC1(C)OC2CC3C4CCC5=CC(=O)CCC5(C)C4(F)C(O)CC3(C)C2(C(=O)CCl)O1` (stereo not drawn), the cytotoxicity call was “inactive”.

Regarding `CCCNC(=O)Cc1nnc[nH]1`, the cytotoxicity call is “inactive”.

Consider `Cc1cccc(NC(=O)Nc2ccc3c(c2)C(=O)N(C)[C@@H]2CC[C@H](CC(=O)NCc4ccccc4Cl)O[C@@H]2CO3)c1`, for which the cytotoxicity call is “inactive”.

As for `CC(C)NC(=O)N(C)C[C@@H]1Oc2ccc(NS(=O)(=O)c3cn(C)cn3)cc2CC(=O)N([C@H](C)CO)C[C@H]1C`, the cytotoxicity call was “inactive”.

For the compound `C[C@@H]1CN([C@H](C)CO)C(=O)c2cccc(NC(=O)Nc3ccccc3)c2O[C@H]1CN(C)Cc1ccc(Oc2ccccc2)cc1`, the cytotoxicity call was “inactive”.

Turning to `CCOc1cc(C(C)(C)C)ccc1C1=N[C@@](C)(c2ccc(Cl)cc2)[C@@](C)(c2ccc(Cl)cc2)N1C(=O)N1CCN(CCCS(C)(=O)=O)CC1`, the cytotoxicity call was “active”.

For `Cc1nc2c(=O)n(C)c(=O)n(C)c2nc1Cl`, the cytotoxicity call is “active”.

In the case of `C[C@@H]1CN([C@H](C)CO)C(=O)Cc2cc(NC(=O)Nc3ccc(C(F)(F)F)cc3)ccc2O[C@H]1CN(C)S(C)(=O)=O`, the cytotoxicity call was “inactive”.

In the case of `C[C@H](CO)N1C[C@H](C)[C@@H](CN(C)C(=O)Nc2ccc(F)cc2)Oc2ccc(NC(=O)Nc3ccc(C(F)(F)F)cc3)cc2CC1=O`, the cytotoxicity call is “inactive”.

With `C[C@@H]1CCCCO[C@H](CN(C)C(=O)NC2CCCCC2)[C@H](C)CN([C@H](C)CO)C(=O)c2cc(NC(=O)Nc3ccc(F)cc3)ccc2O1`, the cytotoxicity call is “inactive”.

As to `C[C@@H]1CCCCO[C@H](CN(C)C(=O)Nc2ccc(F)cc2)[C@H](C)CN([C@@H](C)CO)C(=O)c2cc(NC(=O)CCCN(C)C)ccc2O1`, the cytotoxicity call was “inactive”.

Turning to `COc1ccc(CN(C)C[C@@H]2Oc3ccc(NS(=O)(=O)c4cn(C)cn4)cc3CC(=O)N([C@@H](C)CO)C[C@H]2C)cc1`, the cytotoxicity call was “inactive”.

`Cc1ccc(S(=O)(=O)Nc2ccc3c(c2)CC(=O)N([C@H](C)CO)C[C@@H](C)[C@@H](CN(C)Cc2ccc(-c4ccccc4)cc2)O3)cc1`: the cytotoxicity call is “active”.

On to `C[C@@H]1CCCCO[C@@H](CN(C)Cc2ccc(Cl)c(Cl)c2)[C@H](C)CN([C@H](C)CO)C(=O)c2cc(NC(=O)c3ccccc3)ccc2O1`, for which the cytotoxicity call is “active”.

In the case of `Cc1ccc(S(=O)(=O)Nc2ccc3c(c2)C(=O)N([C@H](C)CO)C[C@H](C)[C@@H](CN(C)C(=O)Cc2ccccc2)OCCCC[C@@H](C)O3)cc1`, the cytotoxicity call was “inactive”.

`C[C@@H]1CN([C@@H](C)CO)C(=O)Cc2cc(NC(=O)Cn3cnnn3)ccc2O[C@@H]1CN(C)CC1CCCCC1`: the cytotoxicity call is “inactive”.

For the compound `Cc1cc(C)nc(SCC(=O)NN)n1`, the cytotoxicity call was “inactive”.

In the case of `Cc1noc(C)c1S(=O)(=O)Nc1ccc2c(c1)C(=O)N([C@H](C)CO)C[C@@H](C)[C@H](CN(C)S(=O)(=O)c1cccs1)O2`, the cytotoxicity call was “inactive”.

For the compound `C[C@H]1CN([C@@H](C)CO)C(=O)Cc2cc(NC(=O)Cc3ccccc3)ccc2O[C@@H]1CN(C)C(=O)Nc1cccc2ccccc12`, the cytotoxicity call is “inactive”.

For `CS(=O)(=O)N1CC[C@]2(COCc3cnc(N4CCOCC4)nc32)C1`, the cytotoxicity call is “inactive”.

For `C[C@@H]1CN([C@H](C)CO)C(=O)c2cc(C#Cc3ccccn3)cnc2O[C@@H]1CN(C)C(=O)CCN1CCCCC1`, the cytotoxicity call was “inactive”.

As for `NS(=O)(=O)c1ccccc1`, the cytotoxicity call is “inactive”.

With `C[C@H](CO)N1C[C@H](C)[C@H](CN(C)Cc2ccc(C(=O)Nc3ccccc3N)cc2)Oc2ccc(NC(=O)Nc3ccc(F)cc3)cc2CC1=O`, the cytotoxicity call is “inactive”.

Turning to `Cn1cc(N2C[C@]3(CNCCOC3)OCC2=O)cn1`, the cytotoxicity call is “inactive”.

In the case of `COc1cccc(C#Cc2cnc3c(c2)C(=O)N([C@H](C)CO)C[C@@H](C)[C@H](CN(C)C(=O)C2CCOCC2)O3)c1`, the cytotoxicity call is “inactive”.

In the case of `CCn1c(-c2nonc2N)nc2cncc(C(=O)N3CC[C@H](N)C3)c21`, the cytotoxicity call is “active”.

Take `COc1ccc(S(=O)(=O)Nc2ccc3c(c2)C(=O)N([C@@H](C)CO)C[C@@H](C)[C@@H](CN(C)Cc2ccc(Cl)c(Cl)c2)OCCCC[C@@H](C)O3)cc1`: the cytotoxicity call was “active”.

As for `Cc1noc(C)c1S(=O)(=O)N(C)C[C@@H]1Oc2ccc(NS(=O)(=O)c3cccs3)cc2CC(=O)N([C@H](C)CO)C[C@H]1C`, the cytotoxicity call was “inactive”.

On to `CC/N=c1\sc(C(=O)OC)cc(=O)n1CC`, for which the cytotoxicity call is “inactive”.

`CC(C)NC(=O)Nc1ccc2c(c1)C(=O)N([C@@H](C)CO)C[C@@H](C)[C@@H](CN(C)S(=O)(=O)c1cn(C)cn1)OCCCC[C@H](C)O2`: the cytotoxicity call was “inactive”.

`C[C@H]1CCCCO[C@@H](CN(C)C(=O)c2ccccc2)[C@@H](C)CN([C@@H](C)CO)C(=O)c2cc(NC(=O)Nc3ccc(C(F)(F)F)cc3)ccc2O1`: the cytotoxicity call is “inactive”.

Take `C[C@@H]1CN([C@H](C)CO)C(=O)c2cc(NC(=O)NC3CCCCC3)ccc2O[C@H]1CN(C)Cc1ccc(-c2ccccc2)cc1`: the cytotoxicity call was “inactive”.

For `C[C@@H]1CN([C@@H](C)CO)C(=O)c2cccc(NC(=O)Nc3ccc(F)cc3)c2O[C@@H]1CN(C)Cc1ccc(Cl)c(Cl)c1`, the cytotoxicity call is “active”.

As for `C[C@H](CO)N1C[C@H](C)[C@H](CN(C)S(=O)(=O)c2ccc(Cl)cc2)Oc2ccc(NC(=O)CCCN(C)C)cc2CC1=O`, the cytotoxicity call is “inactive”.

For the compound `O=C(N[C@@H](c1ccc(-c2ccccc2)cc1)c1cnccn1)C1CCN(Cc2ccc(Oc3ccccc3)cc2)CC1`, the cytotoxicity call is “inactive”.

`COCC#Cc1ccc2c(c1)O[C@H](CN(C)S(=O)(=O)c1ccc(OC)cc1)[C@H](C)CN([C@@H](C)CO)S2(=O)=O`: the cytotoxicity call is “inactive”.

`C[C@@H]1CN([C@@H](C)CO)C(=O)Cc2cc(NC(=O)Nc3ccc(F)cc3)ccc2O[C@@H]1CN(C)CC1CCCCC1`: the cytotoxicity call is “inactive”.

As for `COc1ccc(S(=O)(=O)Nc2ccc3c(c2)CC(=O)N([C@@H](C)CO)C[C@H](C)[C@@H](CN(C)Cc2ccc(Oc4ccccc4)cc2)O3)cc1`, the cytotoxicity call was “active”.

As to `CCCNC(=O)Nc1ccc2c(c1)OC[C@@H](C)N(C(=O)C1CCOCC1)C[C@@H](C)[C@@H](OC)CN(C)C2=O`, the cytotoxicity call is “inactive”.

For the compound `COc1ccc(C#Cc2ccc3c(c2)[C@]2(C(=O)N3)[C@H](C(N)=O)[C@H]3C(=O)O[C@H](c4ccccc4)[C@H](c4ccccc4)N3[C@@H]2c2ccc(OCCO)cc2)cc1`, the cytotoxicity call is “inactive”.

With `CC(C)NC(=O)Nc1ccc2c(c1)CC(=O)N([C@H](C)CO)C[C@@H](C)[C@H](CN(C)C(=O)Nc1ccc3c(c1)OCO3)O2`, the cytotoxicity call was “inactive”.

For `C[C@H]1CN([C@@H](C)CO)C(=O)c2cccc(NS(=O)(=O)c3ccc(F)cc3)c2O[C@@H]1CN(C)C(=O)Nc1ccc(C(F)(F)F)cc1`, the cytotoxicity call was “inactive”.

As for `C[C@@H]1CCCCO[C@@H](CN(C)Cc2ccc(C(F)(F)F)cc2)[C@H](C)CN([C@@H](C)CO)C(=O)c2cc(NC(=O)Nc3ccc4c(c3)OCO4)ccc2O1`, the cytotoxicity call is “inactive”.

`Cc1ccc(S(=O)(=O)Nc2ccc3c(c2)CC(=O)N([C@@H](C)CO)C[C@@H](C)[C@H](CN(C)C(=O)NC(C)C)O3)cc1`: the cytotoxicity call is “inactive”.

On to `CCc1nc(C(N)=O)c(Nc2ccc(N3CCC(N4CCN(C)CC4)CC3)c(OC)c2)nc1NC1CCOCC1`, for which the cytotoxicity call is “inactive”.

Consider `C[C@@H]1CN([C@@H](C)CO)C(=O)c2cccc(NC(=O)C3CC3)c2O[C@@H]1CN(C)Cc1ccc(-c2ccccc2)cc1`, for which the cytotoxicity call is “inactive”.

Consider `CCOC(=O)Cn1cnc2ccccc2c1=O`, for which the cytotoxicity call is “inactive”.

Turning to `Cc1ccc(S(=O)(=O)Nc2ccc3c(c2)C(=O)N([C@H](C)CO)C[C@H](C)[C@H](CN(C)CC2CCCCC2)OCCCC[C@H](C)O3)cc1`, the cytotoxicity call is “active”.

Turning to `COc1ccccc1CNC(=O)C[C@H]1C[C@H]2c3cc(NC(=O)C4CCOCC4)ccc3O[C@H]2[C@@H](CO)O1`, the cytotoxicity call is “inactive”.

For `C[C@@H]1CN([C@@H](C)CO)C(=O)c2cccc(NC(=O)c3ccc(-c4nccs4)cc3)c2O[C@H]1CN(C)Cc1ccc(C(F)(F)F)cc1`, the cytotoxicity call was “inactive”.

Take `Cc1ccc2sc(N(CCCN(C)C)C(=O)c3ccc(S(=O)(=O)N(C)C4CCCCC4)cc3)nc2c1C`: the cytotoxicity call is “active”.

For `C[C@H]1CCCCO[C@H](CN(C)S(=O)(=O)c2cccs2)[C@@H](C)CN([C@@H](C)CO)C(=O)c2cc(NC(=O)Nc3cccc4ccccc34)ccc2O1`, the cytotoxicity call is “inactive”.

As for `C=CCC[C@@H](Cc1ccc(F)cc1)C(=O)O[C@@H](CNC(=O)[C@@H](CC=C)CC(=O)N[C@H](CO)Cc1ccccc1)c1ccccc1`, the cytotoxicity call is “inactive”.

Consider `C[C@H]1CN([C@@H](C)CO)C(=O)c2cccc(NC(=O)c3ccc(-c4nccs4)cc3)c2O[C@@H]1CN(C)Cc1ccccc1`, for which the cytotoxicity call was “inactive”.

As for `CC(C)(O)C#Cc1ccc([C@H]2[C@@H](CO)N3CCCCN(S(C)(=O)=O)C[C@@H]23)cc1`, the cytotoxicity call was “inactive”.

On to `C[C@@H]1CN([C@@H](C)CO)C(=O)c2cc(NC(=O)Nc3cccc4ccccc34)ccc2O[C@@H](C)CCCCO[C@@H]1CN(C)Cc1ccccc1`, for which the cytotoxicity call is “active”.

With `CC(=O)N(C)C1(c2ccccc2)CCN(CCC[C@]2(c3ccc(Cl)c(Cl)c3)CCCN(C(=O)c3ccccc3)C2)CC1`, the cytotoxicity call was “active”.

As for `C[C@H](CO)N1C[C@H](C)[C@H](CN(C)C(=O)Nc2ccc(C(F)(F)F)cc2)OCCCC[C@H](C)Oc2ccc(NS(=O)(=O)c3ccc(Cl)cc3)cc2C1=O`, the cytotoxicity call is “inactive”.

With `CC(C)NC(=O)Nc1ccc2c(c1)CC(=O)N([C@H](C)CO)C[C@H](C)[C@@H](CN(C)S(=O)(=O)c1cccs1)O2`, the cytotoxicity call is “inactive”.
